KB-3-1 cytotox: qHTS assay for MDR1-selective chemotherapeutics: Primary screen using the parental adenocarcinoma cell KB-3-1 | KB-3-1 viability, CellTiter-Glo ATP luminescence, 72 h | Potency, µM (highest dose often 46.1 µM), most hits filed as cytotoxic | hit rate 1.4% among 400,000; further: nearly all actives have a fitted effect of over 60% in size
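Using CellTiter-Glo luminescence, growth of non-resistant KB-3-1 adenocarcinoma cells is assessed 72 h after pin-tool compound addition at 37 °C. Normalized responses across the concentration series yield fitted curves.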
MCF10A rereplic: A quantitative high throughput screen for small molecules that induce DNA re-replication in MCF 10a normal breast cells; hit rate 2.9% among 350,000; Potency, µM (doses to about 46.1 µM), hits mostly activators; MCF 10A DNA re-replication, Hoechst nuclear intensity, 48 h; further: nearly all actives have a fitted effect of over 50% in size
HT1080NT lethal: qHTS for induction of synthetic lethality in tumor cells producing 2HG: qHTS for the HT-1080-NT fibrosarcoma cell line. Potency, µM (highest dose often 46.1 µM), actives largely listed as cytotoxic. AID 686970, 2013. HT-1080-NT fibrosarcoma viability, CellTiter-Glo ATP luminescence, 48 h. hit rate 1.6% among 360,000;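 further: NT is the 2HG producing partner of a matched IDH1 knockdown line; nearly all actives have a fitted effect of over 55% in size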
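Read-out is CellTiter-Glo luminescence after 10 minutes at room temperature, following 48 hours' compound treatment of HT-1080-NT cells (750 cells/well, RPMI, 5% FBS, 37 degrees C).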
SW480 rereplic: A quantitative high throughput screen for small molecules that induce DNA re-replication in SW480 colon adenocarcinoma cells | hit rate 1.8% among 340,000 | SW480 DNA re-replication, Hoechst DNA content imaging, 48 h | Potency, µM (highest dose often 46.1 µM), hits mostly activators; further: nearly all actives have a fitted effect of over 55% in size
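SW480 cells exposed to compounds for 48 hr at 37 C, 5% CO2, then Hoechst-stained 40 min. Nuclear DNA content imaged by fluorescence scanning (405 nm excitation, 500-530 nm emission); re-replication scored as increased high-intensity nuclei.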
HT1080 IDH1KD tx: qHTS for induction of synthetic lethality in tumor cells producing 2HG: qHTS for the HT-1080-IDH1KD cell line. HT-1080 IDH1 knockdown viability, ATP luminescence, 48 h. Potency, µM (doses to about 46.1 µM), usual class: cytotoxic. hit rate 2% among 360,000
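Viability of IDH1-knockdown HT-1080 fibrosarcoma cells was assessed by CellTiter-Glo after 48 h at 37 °C with titrated compound; concentration-effect curves were classified by fit quality and response size.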
KB-V1 MDR tox: qHTS assay for MDR1-selective chemotherapeutics: Primary screen using the drug-selected MDR subline cells KB-V1. hit rate 3.4% among 400,000. KB-V1 MDR cells viability, CellTiter-Glo, 72 h. Potency, µM (series often up to 46.1 µM), usual class: cytotoxic; further: nearly all actives have a fitted effect of over 60% in size
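qHTS viability screen in drug-selected KB-V1 MDR cells: 72 h compound treatment at 37 degrees C, ATP luminescence end point.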
A number is an active result; [ ] = remark or other dose. An excerpt weighted towards active compounds, which were near 8% of everything screened. The call rests on the fitted dose curve; in most records, active means well fitted curve in the direction sought with a large enough effect; inconclusive means small, poorly fitted or top-dose-only effect, or another doubt; inactive means no such curve, though single readings can be large; an effect the other way counts as inactive or inconclusive.

COC(=O)C(C)Sc1ncnc2c1c(-c1ccccc1)cn2-c1ccc(F)cc1 (stereo not drawn) was read as KB-3-1 cytotox inactive and KB-V1 MDR tox inactive.
N=c1sccn1CC(=O)N1N=C(c2ccc(Cl)cc2)CC1c1ccco1 (stereo not drawn) was read as KB-3-1 cytotox inactive, MCF10A rereplic inactive, HT1080NT lethal 33µM, SW480 rereplic inactive, HT1080 IDH1KD tx inconclusive and KB-V1 MDR tox inconclusive.
`Cc1ccc(S(=O)(=O)N(CC(=O)NCCc2ccc(Cl)cc2)c2ccccc2C)cc1` gave KB-3-1 cytotox inactive and KB-V1 MDR tox inactive.
`COc1ccc(OC)c(N(CC(=O)N2CCC(C)CC2)S(=O)(=O)c2ccccc2)c1` gave KB-3-1 cytotox inactive, MCF10A rereplic inactive, HT1080NT lethal inactive, SW480 rereplic inactive, HT1080 IDH1KD tx inactive and KB-V1 MDR tox 7.3µM.
`COc1cc(C2C3C(=O)N(c4ccccc4)C(=O)C3ON2c2ccccc2)cc(OC)c1OC` (stereo not drawn) gave KB-3-1 cytotox inactive, MCF10A rereplic inactive, HT1080NT lethal inactive, SW480 rereplic inactive, HT1080 IDH1KD tx inactive and KB-V1 MDR tox inconclusive.
Screening CCOC(=O)Cc1ccc(NC(=O)N2CCOc3ccc(C)cc32)cc1 returned KB-3-1 cytotox inactive and KB-V1 MDR tox inactive.
`O=S(=O)(c1ccc(Oc2ccc(Cl)cc2)c(S(=O)(=O)N2CCCCC2)c1)N1CCCCC1` gave KB-3-1 cytotox inactive, MCF10A rereplic inactive, HT1080NT lethal inactive, SW480 rereplic inactive, HT1080 IDH1KD tx inactive and KB-V1 MDR tox 3.3µM.
Screening O=S(=O)(Nc1ccc(-c2nc3cccnc3s2)cc1)c1cc(F)ccc1F returned KB-3-1 cytotox inactive, MCF10A rereplic 21µM, HT1080NT lethal inactive, SW480 rereplic inactive, HT1080 IDH1KD tx inactive and KB-V1 MDR tox inactive.
Cc1cccn2c(=O)c(C(=O)NC3CCCCC3C)c(O)nc12 (stereo not drawn) was read as KB-3-1 cytotox inconclusive, MCF10A rereplic inactive, HT1080NT lethal inactive, SW480 rereplic inactive, HT1080 IDH1KD tx inconclusive and KB-V1 MDR tox 16.4µM.
For CN(C)c1ccc(CNC(=O)C2(C)Cc3c(-c4ccc5c(c4)OCO5)ccnc3O2)cc1 (stereo not drawn) the results were KB-3-1 cytotox 7.3µM, HT1080NT lethal inconclusive, HT1080 IDH1KD tx inconclusive and KB-V1 MDR tox 12µM.
`C=CCOc1ccc2cccc(/C=N/NC(=O)c3cc4cc([N+](=O)[O-])ccc4s3)c2c1` gave KB-3-1 cytotox inconclusive, MCF10A rereplic inconclusive, HT1080NT lethal inactive, SW480 rereplic 21µM, HT1080 IDH1KD tx inactive and KB-V1 MDR tox inactive.
CSc1ccc(/C=C2\C=Cc3ccccc32)cc1 was read as KB-3-1 cytotox inactive and KB-V1 MDR tox inactive.
`O=C1C(=NO)CCc2ccccc21` gave KB-3-1 cytotox inconclusive, MCF10A rereplic inactive, HT1080NT lethal inactive, SW480 rereplic 21µM, HT1080 IDH1KD tx inconclusive and KB-V1 MDR tox inactive.
`O=C(NCCN1CCN(c2ccccc2F)CC1)c1cccn2c(=O)c3ccccc3nc12` gave KB-3-1 cytotox inactive, MCF10A rereplic 5.2µM, HT1080NT lethal inactive, SW480 rereplic inactive, HT1080 IDH1KD tx inactive and KB-V1 MDR tox inconclusive.
Screening COc1cccc(NC(=O)CCc2c(C)nc3c4cccnc4nn3c2C)c1 returned KB-3-1 cytotox inactive and KB-V1 MDR tox inactive.
For COc1ccc(S(=O)(=O)NCC2CCCN(Cc3ccccc3Cl)C2)cc1 (stereo not drawn) the results were KB-3-1 cytotox inactive, MCF10A rereplic 23µM, HT1080NT lethal inactive, SW480 rereplic inactive, HT1080 IDH1KD tx inactive and KB-V1 MDR tox inactive.
`COc1cccc(C(=O)Nc2ccc3[nH]c(=O)[nH]c3c2)c1OC` gave KB-3-1 cytotox 1.16µM, MCF10A rereplic inactive, HT1080NT lethal inactive, SW480 rereplic inactive, HT1080 IDH1KD tx inactive and KB-V1 MDR tox 0.731µM.
For O=c1[nH]c(SCc2ccccc2)ncc1S(=O)(=O)c1ccccc1 the results were HT1080NT lethal inactive and HT1080 IDH1KD tx inactive.
Screening CCOC(=O)CSc1nc2c([nH]c3ccccc32)c(=O)n1-c1ccc(OCC)cc1 returned KB-3-1 cytotox inactive and KB-V1 MDR tox inactive.
Screening COC(=O)CN1C(=O)S/C(=C/c2cc(C)n(C)c2C)C1=O returned KB-3-1 cytotox inactive, MCF10A rereplic inactive, HT1080NT lethal inactive, SW480 rereplic inactive, HT1080 IDH1KD tx inactive and KB-V1 MDR tox 16µM.
Screening O=C(NCCc1c[nH]c2ccccc12)/C(=C/c1ccco1)NC(=O)c1ccco1 returned KB-3-1 cytotox inactive, MCF10A rereplic inactive, HT1080NT lethal inactive, SW480 rereplic inactive, HT1080 IDH1KD tx inactive and KB-V1 MDR tox inactive.
Screening CC1CC(C)CN(S(=O)(=O)c2ccc(Oc3ccc([N+](=O)[O-])cc3)cc2)C1 (stereo not drawn) returned KB-3-1 cytotox inconclusive, MCF10A rereplic inconclusive, HT1080NT lethal inactive, SW480 rereplic inactive, HT1080 IDH1KD tx inactive and KB-V1 MDR tox 13µM.
`CCn1c(COc2ccc(OC)cc2)nc2ccccc21` gave KB-3-1 cytotox inactive, MCF10A rereplic inactive, HT1080NT lethal inactive, SW480 rereplic inactive, HT1080 IDH1KD tx inactive and KB-V1 MDR tox inconclusive.
Screening COc1ccc2c(c1)c1c(c(=O)n(-c3ccc(OC)c(OC)c3)c(=O)n1CC(=O)N1CCCC1)n2C returned KB-3-1 cytotox inactive and KB-V1 MDR tox inconclusive.
CC=Cc1cc2c(c(=O)o1)C(=O)C(O)C(C)O2 (stereo not drawn) was read as KB-3-1 cytotox inactive, MCF10A rereplic 11.6µM, HT1080NT lethal inactive, SW480 rereplic 18.4µM, HT1080 IDH1KD tx inconclusive and KB-V1 MDR tox inactive.
`Cc1ccc(C)c(N2CCN(C(=O)CCc3nc(-c4ccccc4F)no3)CC2)c1` gave KB-3-1 cytotox inactive, MCF10A rereplic 16.4µM, HT1080NT lethal inactive, SW480 rereplic inactive, HT1080 IDH1KD tx inactive and KB-V1 MDR tox inactive.
`CCOC(=O)c1cnc(SCC(=O)Nc2cc(OC)cc(OC)c2)nc1N` gave KB-3-1 cytotox inconclusive, MCF10A rereplic inactive, HT1080NT lethal inactive, SW480 rereplic inactive, HT1080 IDH1KD tx inconclusive and KB-V1 MDR tox 2.3µM.

Screening results (PubChem BioAssay)
